Screening data deposited in PubChem BioAssay by National Center for Advancing Translational Sciences (NCATS).
Most compounds without a hit are left out; they make up all but 19% or so of the library.
DT40 TDP1 no CPT: qHTS for Inhibitors of human tyrosyl-DNA phosphodiesterase 1 (TDP1): qHTS in cells in absence of CPT | DT40 Tdp1-/- hTDP1 cells, no CPT, ATP luminescence, 48 h | Potency, µM (highest dose often 46.2 µM), for the others: at the highest dose activity change, negative = growth inhibition, actives largely listed as inhibitors | hit rate 15% among 420,000; also: potency is read from the fitted curve at half-maximal effect; nearly all actives have a fitted effect of over 55% in size
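Luminescent ATP content (CellTiter-Glo) served as the growth readout. Knockout chicken DT40 cells expressing human TDP1 were exposed to compounds without camptothecin for a minimum 48 hr at 37 °C.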
TDP1 cell CPT: growth inhibition of DT40 Tdp1-/-;hTDP1 cells with camptothecin (screen for TDP1 inhibitors) | chicken DT40 Tdp1-/-;hTDP1 cells + 20 nM CPT, ATP luminescence, 48 h | hit rate 12% among 420,000 | Potency, µM (titrated, usually from 46.2 µM), inactives show top-dose activity change, negative = growth inhibition, most hits filed as inhibitors; also: potency is read from the fitted curve at half-maximal effect; nearly all actives have a fitted effect of over 55% in size
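Chicken DT40 Tdp1-/- cells stably complemented with human TDP1 were seeded at 400 cells/well in medium containing 20 nM camptothecin, exposed to pin-transferred compounds, and grown at 37 °C for at least 48 hr. Viability was read as ATP luminescence.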
HT1080 IDH1KD tx: kills HT-1080 cells with IDH1 knockdown. HT-1080 IDH1 knockdown viability, ATP luminescence, 48 h. Potency, µM (titrated, usually from 46.1 µM), inactives show at the top dose activity, negative = toxicity, usual class: cytotoxic. hit rate 2% among 360,000;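 also: potency is read from the fitted curve at half-maximal effect; 0% = DMSO wells and -100% = cell-free medium wells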
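Luminescent ATP read-out (CellTiter-Glo, 10 min at room temperature) after 48 h compound exposure at 37 °C gave viability of IDH1-knockdown HT-1080 cells. Activity was normalised to DMSO and cell-free wells, then fitted as concentration-response curves.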
IL-1B inflam inh: blocks inflammasome-driven IL-1 beta release | hit rate 4.7% among 360,000 | THP-1 LPS/ATP IL-1B secretion, AlphaLISA, 16 h; stronger effect = lower value | AID 743279 | activity change, % at 57.5 µM; in the data active = activity change below about -50%; inconclusive = mostly about -30% to -49%
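Secreted IL-1B measured by AlphaLISA bead assay after 16 h compound exposure of THP-1 cells; compounds (final up to 57.5 uM) added 1 h before LPS (250 ng/mL) and ATP (1.25 mM) stimulation; lower signal means less secretion.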
uPA generation: inhibitors of cell surface uPA generation; cell surface uPA generation assay, qHTS; Potency, µM (doses to about 38.3 µM), for the others: at the top dose activity change, negative = inhibition, most hits filed as inhibitors; hit rate 0.31% among 330,000; active = well fitted inhibition curve with a large enough effect; inconclusive = small, poorly fitted or top-dose-only effect; inactive = no such curve, though single readings can be large or run the other way; tested in mouse RAW 264.7 cells; also: potency is read from the fitted curve at half-maximal effect; nearly all actives have a fitted effect of over 55% in size
HT1080-NT tox: kills 2HG-producing HT-1080-NT fibrosarcoma cells; hit rate 1.6% among 360,000; Potency, µM (doses to about 46.1 µM), for inactives: top-dose activity, negative = less viability, actives largely listed as cytotoxic; HT-1080-NT fibrosarcoma viability, CellTiter-Glo ATP luminescence, 48 h;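 also: NT is the 2HG producing partner of a matched IDH1 knockdown line; potency is read from the fitted curve at half-maximal effect; 0% = DMSO-treated cells and -100% = media-only wells without cells; nearly all actives have a fitted effect of over 55% in size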
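HT-1080-NT fibrosarcoma cells (2HG-overproducing), 750 cells/well in RPMI with 5% FBS, dosed after 2 h and incubated 48 h at 37C. CellTiter-Glo luminescence normalized to DMSO and no-cell wells; concentration-response curves fitted and classed.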
* hit, by the source's call; i = inactive; ? = inconclusive; / = no result given. Unless noted, calls follow the shape of the dose curve; as a rule, active = well fitted curve in the direction sought with a large enough effect; inconclusive = small, poorly fitted or top-dose-only effect, or another doubt; inactive = no such curve, though single readings can be large; an effect the other way counts as inactive or inconclusive. Unless noted, % is scaled to controls: 0 for no effect and ±100 for the full control effect.

SMILES | DT40 TDP1 no CPT | TDP1 cell CPT | HT1080 IDH1KD tx | IL-1B inflam inh | uPA generation | HT1080-NT tox
CC(C)(CN1CCCC1)NS(=O)(=O)c1ccc(Cl)cc1 | -23% | 3% | 0% | -16 | 1% | -1%
Cc1cccc(CCn2c(=O)c3ccccc3n(Cc3ccccc3C)c2=O)c1 | 16µM* | 15µM* | / | / | / | /
CCCCNC(=S)N(C)/N=C/c1ccc(OCc2ccc(C(=O)OC)cc2)c(OC)c1 | 15µM* | ? | 20% | -2 | 3% | 13%
OC(COCc1ccccc1)CN1CCc2ccccc2C1 (configuration not stated) | ? | -9% | 4% | 3 | 4% | 2%
CCN1C(=O)[C@H]2[C@@H](c3ccc(-c4cccc(Cl)c4)cc3)N3CCCC[C@@]3(C(=O)OC)[C@H]2C1=O | ? | ? | -5% | -1 | 12% | -11%
N#Cc1ncc(Cl)c2ccccc12 | 2% | 20% | -1% | -3 | 9% | 15%
CN(C)S(=O)(=O)N1CCC(Oc2cccc(C(=O)NC3CCCCC3)c2)CC1 | ? | 18µM* | -23% | 0 | -12% | -25%
COc1ccc(-c2n[nH]c(C)c2-c2ccc(Cl)cc2)c(O)c1 | ? | -29% | 21µM* | -18 | -4% | 21µM*
Cc1csc(N(C)C(=O)CSc2nnc(COc3cccc4ccccc34)o2)n1 | 5.8µM* | 5.8µM* | ? | 29 | -2% | 6.3µM*
NC[C@H]1O[C@H](O[C@H]2[C@H](O)[C@@H](O[C@H]3O[C@H](CO)[C@@H](O)[C@H](N)[C@H]3O)[C@H](N)C[C@@H]2N)[C@H](N)[C@@H](O)[C@@H]1O | -24% | ? | / | / | / | /
Cc1cccc(C(=O)N2CCc3cc(CNC(=O)c4cc5ccccc5[nH]4)ccc32)c1 | -8% | -18% | / | / | / | /
CC(=O)Nc1ccc(S(=O)(=O)N(C)Cc2cnn(C)c2)cc1 | 16µM* | -29% | 0% | i | 3% | -8%
CSc1nsc(SCC(=O)N2CCCc3ccccc32)n1 | 29µM* | ? | -7% | -6 | 0% | 3%
Cn1c(=O)oc2cc(S(=O)(=O)NC(CC(=O)O)c3cccc(Br)c3)ccc21 (configuration not stated) | 10% | 29% | / | / | / | /
OCCN1CCN(c2nc(-c3ccccc3O)nc3ccccc23)CC1 | 16µM* | -8% | ? | -82* | 2% | ?
Cc1ccc(S(=O)(=O)N2C[C@H]3n4c(=O)ccc(=O)n4C[C@H](OC(=O)NCc4ccco4)[C@@]3(O)C2)cc1 | ? | ? | -16% | -54* | / | -9%
O=C1O[C@H]2[C@H](O)[C@@H]1OC(O)[C@H]2O (some centres not stated) | 2% | -5% | / | / | / | /
CCS(=O)(=O)c1ccc(-c2cccc(NC(=O)c3ccco3)c2)nn1 | ? | -1% | -5% | 2 | 16% | 8%
COc1cc2c(cc1NC(=O)CSc1nc3cc(Cl)ccc3s1)oc1ccccc12 | 12µM* | ? | 3% | 24 | -1% | 7%
O=C(OCc1ccc([N+](=O)[O-])cc1)c1cc([N+](=O)[O-])ccc1N1CCOCC1 | 23µM* | 16µM* | ? | -12 | -6% | ?
CCOC(=O)C1CCCN(Cc2nc(CC3CC3)no2)C1 (configuration not stated) | 5% | 2% | 11% | 19 | 4% | 8%
Cc1ccc(S(=O)(=O)N2CCN(S(=O)(=O)N3CCC(C)CC3)CC2)cc1C | -17% | -6% | 16% | -7 | 1% | 15%
CCOC(=O)c1c(-c2ccccc2)oc2cc(Br)c(OCc3ccccc3)cc12 | -4% | -17% | / | / | / | /
